Data as given in PubChem BioAssay (NCI).
About 79,000 compounds went through this panel and 15% of them were active in at least one assay; those are over-represented in the sample as a whole. The source made the active and inactive calls. No stated cut-off is given here; in the data, active means growth inhibition above about 70%; inactive means the rest.

Legend:
[1] = NCI Yeast Anticancer Drug Screen. Data for the wt2 strain (AID 169);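 further: 0% = growth of vehicle-treated yeast cultures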; conditions: S. cerevisiae wt2 strain growth inhibition, stronger effect = higher value
Method in brief: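 Growth of compound-treated yeast is measured and expressed as inhibition relative to vehicle-only controls.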

[2] = NCI Yeast Anticancer Drug Screen. Data for the mlh1 strain (AID 171);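 further: 0% = growth of vehicle-treated control cultures of the same strain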; conditions: S. cerevisiae mlh1 strain growth inhibition, stronger effect = higher value
Method in brief: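 Test agents were incubated with yeast bearing a defined DNA damage repair or cell cycle control alteration; values are growth inhibition normalised to vehicle-treated cultures.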

[3] = NCI Yeast Anticancer Drug Screen. Data for the sgs1 strain (AID 173);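 further: 0% = growth of vehicle-only control cultures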; conditions: S. cerevisiae sgs1 mutant, stronger effect = higher value
Method in brief: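 Strain with an altered DNA repair or cell cycle pathway exposed to compound. Growth then measured. Value = inhibition versus vehicle control.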

[4] = NCI Yeast Anticancer Drug Screen. Data for the mlh1 rad18 strain (AID 175); conditions: S. cerevisiae mlh1 rad18 strain growth inhibition, stronger effect = higher value
Method in brief: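 A repair-deficient yeast strain is exposed to test compound, and growth is scored relative to vehicle-treated controls.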

[5] = NCI Yeast Anticancer Drug Screen. Data for the rad18 strain (AID 177); conditions: S. cerevisiae rad18 mutant growth inhibition, stronger effect = higher value
Method in brief: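 DNA-repair-defective yeast; compound treatment; growth inhibition scored against vehicle.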

[6] = NCI Yeast Anticancer Drug Screen. Data for the rad52 strain (AID 147);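 further: 0% = growth of vehicle-treated control cultures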; conditions: S. cerevisiae rad52 mutant growth inhibition, stronger effect = higher value
Method in brief: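 Growth of repair-deficient yeast cells was compared between compound-treated and vehicle-treated cultures to give percent inhibition.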

[7] = NCI Yeast Anticancer Drug Screen. Data for the wt1 strain (AID 149);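 further: 0% = growth of vehicle-treated wt1 cultures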; conditions: S. cerevisiae wt1 strain (SPY 50644) growth inhibition, stronger effect = higher value
Method in brief: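 wt1 strain grown with compound or vehicle; inhibition taken from the growth difference.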

[8] = NCI Yeast Anticancer Drug Screen. Data for the rad50EPP+ strain (AID 151);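 further: 0% = growth of vehicle-treated control cultures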; conditions: S. cerevisiae rad50 mutant strain, stronger effect = higher value
Method in brief: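 Measured: growth inhibition of rad50EPP+ yeast. Reference: vehicle-treated controls. Screen uses strains with defined genetic alterations in DNA damage repair or cell cycle control.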

[9] = NCI Yeast Anticancer Drug Screen. Data for the mgt1 strain (AID 153); conditions: S. cerevisiae mgt1 mutant growth inhibition, stronger effect = higher value
Method in brief: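 Compounds were applied to mgt1 mutant yeast, and growth was then compared against vehicle-treated control cultures to give percent inhibition.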

[10] = NCI Yeast Anticancer Drug Screen. Data for the rad50 strain (AID 155);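 further: 0% = growth of vehicle-only cultures of the same strain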; conditions: S. cerevisiae rad50 strain growth inhibition, stronger effect = higher value
Method in brief: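 DNA repair mutant yeast, compound exposure, growth read-out; inhibition is taken relative to vehicle.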

[11] = NCI Yeast Anticancer Drug Screen. Data for the mec2-1 strain (AID 157); conditions: S. cerevisiae mec2-1 strain, stronger effect = higher value
Method in brief: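 Compounds were applied to mec2-1 yeast cells. Their growth was then compared with that of vehicle-treated cultures to give growth inhibition.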

[12] = NCI Yeast Anticancer Drug Screen. Data for the rad14 strain (AID 159);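 further: 0% = growth of vehicle-treated control cultures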; conditions: S. cerevisiae rad14 strain growth inhibition, stronger effect = higher value
Method in brief: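 DNA repair-defective yeast, compound-exposed; % growth inhibition derived by comparison with vehicle-treated controls.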

[13] = NCI Yeast Anticancer Drug Screen. Data for the sgs1 mgt1 strain (AID 161);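 further: 0% = growth of cultures given vehicle only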; conditions: S. cerevisiae sgs1 mgt1 strain, stronger effect = higher value
Method in brief: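 Growth of a repair-deficient yeast mutant was monitored after compound treatment and expressed as inhibition relative to vehicle-treated cultures.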

[14] = NCI Yeast Anticancer Drug Screen. Data for the CLN2oe strain (AID 163);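 further: 0% = growth of vehicle-only control cultures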; conditions: S. cerevisiae CLN2oe strain, stronger effect = higher value
Method in brief: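 Cells of an engineered yeast line with disturbed cell-cycle regulation are treated with compound. Inhibition of growth is then calculated relative to the vehicle-treated reference.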

[15] = NCI Yeast Anticancer Drug Screen. Data for the cln2 rad14 strain (AID 165);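 further: 0% = growth equal to vehicle treated cultures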; conditions: S. cerevisiae cln2 rad14 strain, stronger effect = higher value
Method in brief: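 Strain: cln2 rad14 yeast, altered in cell cycle control and DNA damage repair. Read-out: growth inhibition vs vehicle.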

[16] = NCI Yeast Anticancer Drug Screen. Data for the bub3 strain (AID 167); conditions: S. cerevisiae bub3 mutant strain, stronger effect = higher value
Method in brief: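 In this screen, a yeast mutant lacking normal mitotic checkpoint function is challenged with compound. Relative growth versus vehicle gives the inhibition value.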

[17] = at 5.0 µM (retest, dose inferred, filed as 0.5)
[18] = at 50.0 µM (retest, dose inferred, filed as 5.0)

Measured: growth inhibition

COC1CC(CC2CCC(C)C(C(C)C(=O)O)O2)OC2(OC(C)(C3CCC(C)(C4OC(C5OC(O)(CO)C(C)CC5C)CC4C)O3)CC2C)C1C (stereo unspecified)
inactive: [1]; at 1.2 µM -46% | [1]; at 3.7 µM -46% | [1]; at 11.0 µM -18% | [1]; at 33.0 µM 60% | [2]; at 1.2 µM -3% | [2]; at 3.7 µM -15% | [2]; at 11.0 µM 0% | [3]; at 1.2 µM -36% | [3]; at 3.7 µM -22% | [3]; at 11.0 µM -12% | [4]; [17] 30% | [5]; at 1.2 µM -17% | [5]; at 3.7 µM -25% | [5]; at 11.0 µM -11%
active: [1]; at 100.0 µM 91% | [2]; at 33.0 µM 83% | [2]; at 100.0 µM 97% | [3]; at 33.0 µM 88% | [3]; at 100.0 µM 97% | [4]; [18] 96% | [4]; at 50.0 µM 87.8% | [5]; at 33.0 µM 93% | [5]; at 100.0 µM 97%

Oc1cccnc1[Se]
inactive: [6]; at 1.2 µM 4% | [6]; at 3.7 µM 7% | [6]; at 11.0 µM 55% | [7]; at 1.2 µM -2% | [7]; at 3.7 µM -3% | [7]; at 11.0 µM -4% | [7]; at 33.0 µM 46% | [8]; at 1.2 µM 1% | [8]; at 3.7 µM 9% | [8]; at 11.0 µM 33% | [9]; at 1.2 µM -4% | [9]; at 3.7 µM -3% | [9]; at 11.0 µM -2% | [9]; at 33.0 µM 68% | [10]; at 1.2 µM 2% | [10]; at 3.7 µM 6% | [10]; [17] -15% | [10]; at 11.0 µM 60% | [10]; [18] 55% | [11]; at 1.2 µM -3% | [11]; at 3.7 µM -5% | [11]; [17] -2% | [11]; at 11.0 µM -3% | [11]; at 33.0 µM 38% | [11]; [18] -10% | [12]; at 1.2 µM 1% | [12]; at 3.7 µM 1% | [12]; at 11.0 µM 5% | [13]; [17] -10% | [13]; [18] 4% | [14]; at 1.2 µM -3% | [14]; at 3.7 µM 3% | [14]; at 11.0 µM -8% | [14]; at 33.0 µM 2% | [14]; at 100.0 µM 37% | [15]; [17] 7% | [15]; [18] 6% | [16]; at 1.2 µM -6% | [16]; at 3.7 µM -7% | [16]; [17] -21% | [16]; at 11.0 µM -13% | [16]; at 33.0 µM -5% | [16]; [18] -18% | [16]; at 100.0 µM 63% | [1]; at 1.2 µM -5% | [1]; at 3.7 µM -9% | [1]; at 11.0 µM -15% | [2]; at 1.2 µM -2% | [2]; at 3.7 µM 2% | [2]; at 11.0 µM 11% | [3]; at 1.2 µM -1% | [3]; at 3.7 µM 21% | [3]; at 11.0 µM 11% | [4]; [17] 7% | [4]; [18] 59% | [5]; at 1.2 µM -2% | [5]; at 3.7 µM 3% | [5]; at 11.0 µM 20%
active: [6]; at 33.0 µM 99% | [6]; at 100.0 µM 99% | [7]; at 100.0 µM 99% | [8]; at 33.0 µM 74% | [8]; at 100.0 µM 96% | [9]; at 100.0 µM 99% | [10]; at 33.0 µM 98% | [10]; at 50.0 µM 99% | [10]; at 100.0 µM 99% | [11]; at 50.0 µM 97.5% | [11]; at 100.0 µM 98% | [12]; at 33.0 µM 95% | [12]; at 100.0 µM 99% | [13]; at 50.0 µM 95.3% | [15]; at 50.0 µM 99% | [16]; at 50.0 µM 99.2% | [1]; at 33.0 µM 97% | [1]; at 100.0 µM 99% | [2]; at 33.0 µM 98% | [2]; at 100.0 µM 99% | [3]; at 33.0 µM 98% | [3]; at 100.0 µM 99% | [4]; at 50.0 µM 98% | [5]; at 33.0 µM 94% | [5]; at 100.0 µM 99%
